Several values for one entry are separate records, joined by “and”; a condition that tells them apart may be missing. Equal values may be shown once. Records with an inconclusive call do not appear. Where a call stands in place of a potency, no number is given. Some compounds were tested as several samples or in several runs, with calls that do not always agree. Activity calls are given as the source filed them. Unless noted, calls come from the whole dose curve.
Legend:
[1] = Nuclear factor erythroid 2-related factor 2/antioxidant responsive element (Nrf2/ARE) small molecule agonists: qHTS cell viability counter screen in human keratinocytes (AID 1919968; active = well fitted cell-killing curve with a large enough effect in the repeat runs; note: nearly all actives have a fitted effect of over 55% in size; note: potency is the fitted concentration of half-maximal effect)
Summary of the method: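 Seed 1,500 KeratinoSens cells per well, then incubate 5 h at 37 C/5% CO2. Add compounds in DMSO and incubate 23 h. Add CellTiter-Fluor, wait 1 h and read fluorescence.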

[2] = Nuclear factor erythroid 2-related factor 2/antioxidant responsive element (Nrf2/ARE) small molecule agonists: luciferase reporter gene qHTS assay in human keratinocytes (AID 1919969); note: nearly all actives have a fitted effect of over 35% in size; note: potency is the fitted concentration of half-maximal effect
[3] = target: Gonadotropin-releasing hormone receptor (Homo sapiens) (UniProt P30968); assay: Human gonadotropin-releasing hormone receptor (GnRHR) small molecule agonists, calcium flux assay in GnRHR-HEK293 cells (AID 1920063); note: nearly all actives have a fitted effect of over 35% in size
Sequence of Gonadotropin-releasing hormone receptor (Homo sapiens) (P30968 whole entry, looked up): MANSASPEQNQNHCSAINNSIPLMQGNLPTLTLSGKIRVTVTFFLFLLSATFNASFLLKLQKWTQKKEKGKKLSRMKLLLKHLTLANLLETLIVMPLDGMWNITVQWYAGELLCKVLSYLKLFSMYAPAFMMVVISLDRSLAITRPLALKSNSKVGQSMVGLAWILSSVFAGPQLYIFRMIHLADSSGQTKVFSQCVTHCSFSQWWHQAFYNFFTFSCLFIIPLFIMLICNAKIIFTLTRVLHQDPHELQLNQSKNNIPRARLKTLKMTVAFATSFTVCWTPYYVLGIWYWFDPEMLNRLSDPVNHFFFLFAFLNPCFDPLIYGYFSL
Summary of the method: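 Cells: HEK293 stably expressing human GnRHR. Steps: overnight (18 h) culture, 1 h calcium dye loading at 37 C, compound addition, kinetic fluorescence read at 480/540 nm. Each compound tested at 15 concentrations in triplicate.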

[4] = G protein-coupled receptor (GPCR) small molecule agonists, calcium flux assay: HEK293 wild type cell line counter screen (AID 1920065)
Summary of the method: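 Counter-screen of the Tox21 10K library for non-specific calcium release: dye-loaded cells received compounds in DMSO and were monitored by kinetic fluorescence (480/540 nm, 3 min). Fifteen concentrations, run in triplicate.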

[5] = p53 small molecule agonists, cell-based qHTS assay with human liver microsomes (AID 1963577);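 note: p53 response element beta-lactamase reporter cells with liver microsomes plus NADPH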
Summary of the method: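 16 h, 37 C exposure of p53RE-bla cells to compounds with human liver microsomes and NADPH (0.5 mg/mL final each); detection via LiveBLAzer mixture, 2 h dark at room temperature.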

[6] = p53 small molecule agonists, cell-based qHTS assay with rat liver microsomes (AID 1963578)
Summary of the method: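 With rat liver microsomes and NADPH present (0.5 mg/mL final each), p53RE-bla cells are treated with compound for 16 h at 37 C. LiveBLAzer detection mixture is then applied for 2 h at room temperature in the dark.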

[7] = p53 small molecule agonists, cell-based qHTS assay with human liver microsomes: qHTS cell viability counter screen (AID 1963579); note: nearly all actives have a fitted effect of over 45% in size; note: potency is the fitted concentration of half-maximal effect
Summary of the method: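 In this multiplexed counter screen, the reporter plates were subsequently treated with CellTiter-Glo so that cell viability, reflected by luminescence, could be recorded for p53RE-bla cells dosed 16 h with compounds under microsomal activation (HLM and NADPH).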

[8] = p53 small molecule agonists, cell-based qHTS assay with rat liver microsomes: qHTS cell viability counter screen (AID 1963580); note: nearly all actives have a fitted effect of over 45% in size; note: potency is the fitted concentration of half-maximal effect
Summary of the method: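 HCT-116 p53RE-bla, 4,000 cells/well, 5 h pre-incubation; cpd + rat liver microsomes 0.5 mg/mL + NADPH 0.5 mg/mL (final); 16 h, 37 C; CellTiter-Glo, 30 min RT; luminescence.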

[9] = p53 small molecule agonists, cell-based qHTS assay (AID 1963582; active = well fitted activation curve with a large enough effect in the signal ratio in the repeat runs, not every such curve was filed as active; the % refers to the signal ratio)
Summary of the method: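 Quantitative HTS in p53RE-bla cells: after a 5 h settling period, compounds delivered in DMSO were left on cells for 16 h at 37 C, and reporter induction was measured as fluorescence following 2 h substrate loading.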

[10] = target: 5-hydroxytryptamine receptor 2A (Homo sapiens) (UniProt P28223); assay: 5-hydroxytryptamine receptor 2A (HTR2A) small molecule antagonists, cell-based qHTS assay (AID 1963586); note: nearly all actives have a fitted effect of over 45% in size
Sequence of 5-hydroxytryptamine receptor 2A (Homo sapiens) (P28223 whole entry, looked up): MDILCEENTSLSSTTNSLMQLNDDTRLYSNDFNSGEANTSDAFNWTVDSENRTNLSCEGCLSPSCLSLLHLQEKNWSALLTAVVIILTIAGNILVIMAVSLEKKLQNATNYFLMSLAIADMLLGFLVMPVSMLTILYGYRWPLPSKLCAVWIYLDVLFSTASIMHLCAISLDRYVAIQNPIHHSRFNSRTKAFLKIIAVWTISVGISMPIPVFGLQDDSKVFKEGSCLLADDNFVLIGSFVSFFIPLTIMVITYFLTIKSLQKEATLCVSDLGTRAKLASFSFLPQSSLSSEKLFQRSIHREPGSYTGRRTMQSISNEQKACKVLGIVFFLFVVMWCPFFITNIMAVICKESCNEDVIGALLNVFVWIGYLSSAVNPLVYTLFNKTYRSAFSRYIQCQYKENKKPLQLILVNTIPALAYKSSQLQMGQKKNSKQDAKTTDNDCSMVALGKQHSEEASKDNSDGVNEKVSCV
Summary of the method: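 Antagonist-mode intracellular calcium assay: DOI (4 nM) added after 5 min compound pre-incubation at room temperature to dye-loaded HTR2A-CHO cells. Fluorescence followed for 3 min, sampled every second.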

[11] = target: 5-hydroxytryptamine receptor 2A (Homo sapiens) (UniProt P28223); assay: 5-hydroxytryptamine receptor 2A (HTR2A) small molecule agonists, cell-based qHTS assay (AID 1963587); note: nearly all actives have a fitted effect of over 30% in size
Summary of the method: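 Kinetic calcium-flux fluorescence (2 min, 1 sec intervals) after compound addition in agonist mode. HTR2A-CHO cells were cultured 18 h, then dye-loaded 1 h at 37 C.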

[12] = target: Muscarinic acetylcholine receptor M1 (Homo sapiens) (UniProt P11229); assay: Cholinergic receptor muscarinic 1 (CHRM1) small molecule antagonists, cell-based qHTS assay (AID 1963588); note: nearly all actives have a fitted effect of over 40% in size; note: potency is the fitted concentration of half-maximal effect
Sequence of Muscarinic acetylcholine receptor M1 (Homo sapiens) (P11229 whole entry, looked up): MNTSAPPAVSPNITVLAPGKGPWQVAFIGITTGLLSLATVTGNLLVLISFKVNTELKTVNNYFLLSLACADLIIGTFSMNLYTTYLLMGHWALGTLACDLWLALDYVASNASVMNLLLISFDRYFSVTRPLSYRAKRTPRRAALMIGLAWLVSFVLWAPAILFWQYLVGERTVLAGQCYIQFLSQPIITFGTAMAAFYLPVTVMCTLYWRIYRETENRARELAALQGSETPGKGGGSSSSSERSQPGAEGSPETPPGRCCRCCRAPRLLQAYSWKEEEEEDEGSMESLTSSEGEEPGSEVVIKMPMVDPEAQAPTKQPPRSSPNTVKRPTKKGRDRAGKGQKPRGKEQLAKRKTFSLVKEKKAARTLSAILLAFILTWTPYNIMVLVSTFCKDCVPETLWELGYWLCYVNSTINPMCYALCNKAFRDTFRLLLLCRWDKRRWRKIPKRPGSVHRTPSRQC
Summary of the method: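 CHRM1-CHO calcium-flux assay, antagonist mode. Cells were seeded 18 h, dye-loaded 1 h at 37 C and given compound for 5 min at RT, then acetylcholine was added at 50nM. FDSS fluorescence was read 3 min; 15 concentrations, three runs.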

[13] = target: Muscarinic acetylcholine receptor M1 (Homo sapiens) (UniProt P11229); assay: Cholinergic receptor muscarinic 1 (CHRM1) small molecule agonists, cell-based qHTS assay (AID 1963589); note: nearly all actives have a fitted effect of over 35% in size
Summary of the method: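 Agonist-mode qHTS in CHO cells stably carrying human muscarinic M1. Intracellular calcium is tracked by fluorescence every second after compound transfer; each compound runs at 15 concentrations in three independent runs.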

[14] = cAMP Responsive Elements (CRE) small molecule agonists, cell-based qHTS assay (AID 1963590)
Summary of the method: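 Agonist mode qHTS in CRE-bla HEK 293T cells: compounds dosed from DMSO for 3 h at 37 C/5% CO2, followed by LiveBLAzer B/G FRET substrate for 2 h at room temperature.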

[15] = target: Beta-2 adrenergic receptor (Homo sapiens) (UniProt P07550); assay: Adrenergic beta2 receptor (ADRB2) small molecule antagonists, cell-based qHTS assay (AID 1963592); note: series mostly up to about 92 µM; nearly all actives have a fitted effect of over 50% in size
Sequence of Beta-2 adrenergic receptor (Homo sapiens) (P07550 whole entry, looked up): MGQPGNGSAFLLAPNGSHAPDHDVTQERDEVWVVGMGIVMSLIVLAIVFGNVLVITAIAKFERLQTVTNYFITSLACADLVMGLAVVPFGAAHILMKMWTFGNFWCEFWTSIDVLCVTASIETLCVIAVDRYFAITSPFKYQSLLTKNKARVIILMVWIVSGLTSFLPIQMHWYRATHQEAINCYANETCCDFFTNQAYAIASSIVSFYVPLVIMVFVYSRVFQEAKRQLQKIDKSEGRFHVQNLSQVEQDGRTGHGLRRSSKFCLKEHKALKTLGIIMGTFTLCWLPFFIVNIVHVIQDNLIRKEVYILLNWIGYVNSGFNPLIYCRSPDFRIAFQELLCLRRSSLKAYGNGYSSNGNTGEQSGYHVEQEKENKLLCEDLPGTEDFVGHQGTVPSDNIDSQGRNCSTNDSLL
Summary of the method: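 Cells (CHO, stable ADRB2 overexpression) incubated 18-20hr at 37C; compounds added from DMSO; agonist mix (1nM isoproterenol, 100uM IBMX, 25uM Ro-20-1724) added; 0.5hr RT; d2-cAMP and anti-cAMP-cryptate added; 1hr RT; 665/615 nm read.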

[16] = target: Beta-2 adrenergic receptor (Homo sapiens) (UniProt P07550); assay: Adrenergic beta2 receptor (ADRB2) small molecule agonists, cell-based qHTS assay (AID 1963593);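 note: CHO cells stably overexpressing human ADRB2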
Summary of the method: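 CHO cells stably over-expressing ADRB2 were plated overnight at 37C, then dosed with compounds plus a stimulation mix containing 100uM IBMX and 25uM Ro-20-1724 for 0.5hr at room temperature. cAMP was measured by HTRF competition, 1hr.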

[17] = target: D(2) dopamine receptor (Homo sapiens) (UniProt P14416); assay: Dopamine D2 receptor (DRD2) small molecule agonists, cell-based qHTS assay (AID 1963594); note: nearly all actives have a fitted effect of over 35% in size
Sequence of D(2) dopamine receptor (Homo sapiens) (P14416 whole entry, looked up): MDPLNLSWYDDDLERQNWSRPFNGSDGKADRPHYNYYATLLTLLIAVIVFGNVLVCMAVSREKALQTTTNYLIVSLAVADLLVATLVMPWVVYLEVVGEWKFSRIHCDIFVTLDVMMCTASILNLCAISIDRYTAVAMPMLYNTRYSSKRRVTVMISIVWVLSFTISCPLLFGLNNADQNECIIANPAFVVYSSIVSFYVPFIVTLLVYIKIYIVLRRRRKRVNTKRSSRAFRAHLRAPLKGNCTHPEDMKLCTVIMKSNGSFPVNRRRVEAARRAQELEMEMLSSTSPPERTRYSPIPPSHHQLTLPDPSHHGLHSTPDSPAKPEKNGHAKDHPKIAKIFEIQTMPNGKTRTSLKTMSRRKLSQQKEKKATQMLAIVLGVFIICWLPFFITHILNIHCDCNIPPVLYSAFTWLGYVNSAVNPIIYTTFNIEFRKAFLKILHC
Summary of the method: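 cAMP accumulation in DRD2-HEK293 cells measured by HTRF after 1 h detection; compounds added 10 min before NKH477 (200nM […]) forskolin-analogue stimulation, 30 min at room temperature, with Ro20-1724 present at 0.1 mM final.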

[18] = target: D(2) dopamine receptor (Homo sapiens) (UniProt P14416); assay: Dopamine D2 receptor (DRD2) small molecule antagonists, cell-based qHTS assay (AID 1963595; active = well fitted inhibition curve with a large enough effect in the signal ratio in the repeat runs, with a control signal flat; the % refers to the signal ratio)
Summary of the method: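 Antagonism was scored as restored cAMP in HEK293-DRD2 cells. These cells were stimulated with 200 nM NKH477 and 12 nM quinpirole for 30 min at room temperature, in the presence of 0.1 mM Ro20-1724.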

[19] = p53 small molecule agonists, cell-based qHTS assay: qHTS cell viability counter screen (AID 1963581); note: nearly all actives have a fitted effect of over 45% in size; note: potency is the fitted concentration of half-maximal effect
Summary of the method: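 Cells: HCT-116 with p53 response element-driven beta-lactamase. Treatment: 16 h, 37 C, compounds in DMSO. Read: CellTiter-Glo luminescence after 30 min RT.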

[20] = cAMP Responsive Elements (CRE) small molecule antagonists, cell-based qHTS assay (AID 1963591; active = well fitted inhibition curve with a large enough effect in the signal ratio in the repeat runs, not every such curve was filed as active; the % refers to the signal ratio)
Summary of the method: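 Antagonist mode: test compounds are co-incubated with the adenylyl cyclase activator NKH477 (0.25 uM final) on CRE-bla HEK293T cells for 3 h at 37 °C, followed by LiveBLAzer substrate loading.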

SMILES	Potency [1]	Potency [2]	Potency [3]	Potency [4]	Potency [5]	Potency [6]	Potency [7]	Potency [8]	Potency [9]	Potency [10]	Potency [11]	Potency [12]	Potency [13]	Potency [14]	Potency [15]	Potency [16]	Potency [17]	Potency [18]	Potency [19]	Potency [20]
N#CCC#N	inactive	61.1 µM (active)	inactive	inactive	inactive	inactive	inactive	inactive	inactive	inactive	inactive	inactive	inactive	inactive	inactive	inactive	inactive	inactive	–	–
CCN	inactive	inactive	inactive	inactive	inactive	inactive	inactive	–	inactive	inactive	inactive	inactive	inactive	inactive	inactive	–	inactive	inactive	inactive	inactive
O=C(O)C(Cl)Cl	inactive	inactive	inactive	inactive	–	–	–	inactive	–	inactive	inactive	inactive	inactive	inactive	inactive	inactive	inactive	inactive	inactive	inactive
CNC(=S)S	inactive	inactive	inactive	inactive	inactive	inactive	inactive	–	inactive	inactive	inactive	inactive	inactive	inactive	–	inactive	inactive	inactive	inactive	inactive
COc1ccc(C(CN(C)C)C2(O)CCCCC2)cc1 (stereo not drawn)	inactive	inactive	inactive	inactive	inactive	–	inactive	inactive	inactive	–	–	–	–	inactive	inactive	inactive	inactive	inactive	inactive	inactive
C=CCN1C[C@H](C)N([C@H](c2ccc(C(=O)N(CC)CC)cc2)c2cccc(OC)c2)C[C@H]1C	inactive	inactive	–	inactive	inactive	inactive	inactive	inactive	inactive	inactive	inactive	2.59 µM (active)	inactive	inactive	inactive	–	inactive	inactive	inactive	inactive
[P]#[In]	inactive	inactive	–	inactive	inactive	inactive	inactive	inactive	inactive	inactive	inactive	inactive	–	inactive	inactive	–	inactive	inactive	inactive	inactive
CCCCCCCCCCCCCCCCn1cc[n+](C)c1	inactive and 27.6 µM (active) and 13.7 µM (active)	inactive	–	inactive	inactive	inactive	37.1 µM (active) and inactive and 46.2 µM (active)	inactive and 36.7 µM (active) and 32.5 µM (active)	inactive	inactive	–	inactive and 950 nM (active) and 2.66 µM (active)	inactive	inactive	inactive	inactive	inactive	inactive	25.8 µM (active)	inactive
